# SENP6 inh = SENP6 protease inhibitors, primary screen, biochemical, luminescence, uHTS; AID 2599, 2010; Recombinant SENP6 catalytic domain, aminoluciferin luminescence; hit rate 1.8% among 330,000; inhibition, % at 10 µM; Sentrin-specific protease 6 (Homo sapiens), Q9GZR1;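 active means inhibition above about 50% at the single tested dose, limit read from the data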;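 further: plate controls were DMSO wells with enzyme for no effect and DMSO wells lacking enzyme for full effect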
# PPC-1+TRAIL kill = compounds killing PPC-1 cancer cells with TRAIL present, primary screen, TRAIL potentiator project, ATPLite luminescence, uHTS; hit rate 0.41% among 220,000; cell killing (% activity), % at 4 µM or 5 µM; PPC-1 cells + TRAIL, ATPLite viability luminescence;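 active means cell killing above 50% in the first pass at 4 µM, then a duplicate retest at 5 µM averaging 50% or more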;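 further: plate controls were cells with TRAIL plus DMSO for no effect and medium-only wells lacking cells for full effect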
# SENP8 block-1 = SENP8 protease inhibitors, primary screen, biochemical, luminescence; inhibition, % at 10 µM; AID 2540, 2010; hit rate 1.2% among 330,000; purified SENP8, Z-RLRGG-aminoluciferin cleavage; Sentrin-specific protease 8 (Homo sapiens), Q96LD8; in the data active means inhibition above about 50%
# Target sequence (Q96LD8 whole entry, looked up): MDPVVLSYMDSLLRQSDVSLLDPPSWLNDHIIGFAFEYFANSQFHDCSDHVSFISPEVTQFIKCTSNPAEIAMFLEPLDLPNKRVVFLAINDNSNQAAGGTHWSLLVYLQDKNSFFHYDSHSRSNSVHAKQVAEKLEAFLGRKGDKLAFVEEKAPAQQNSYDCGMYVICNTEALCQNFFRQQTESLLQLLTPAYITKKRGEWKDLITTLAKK
# SENP7 inh = SENP7 protease inhibitors, primary screen, biochemical, luminescence, uHTS; Sentrin-specific protease 7 (Homo sapiens), Q9BQF6; hit rate 1.5% among 330,000; recombinant SENP7, Z-RLRGG-aminoluciferin luminescence, 40 min; inhibition, % at 5 µM; AID 434973, 2010;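 active means inhibition above about 50% at the single test dose, limit read from the data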;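 further: plate controls were DMSO with enzyme for no effect and no enzyme buffer wells for full effect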
# TRAIL sens C8 = viability loss with TRAIL in NB7+C8 cells, primary screen, TRAIL sensitizer project, cell-based, ATPlite luminescence | inhibition (viability loss, TRAIL sensitization), % at 10 µM | hit rate 1% among 360,000 | AID 624354, 2012;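 active means compounds causing at least 50% loss of cell viability in the single-dose screen, relative to plate controls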
# SENP8 block-2 = human SENP8 protease inhibitors, primary screen, biochemical, fluorescence, Nedd8 protein substrate, uHTS. Sentrin-specific protease 8 (Homo sapiens), Q96LD8. recombinant SENP8. inhibition, % at 20 µM. hit rate 0.64% among 360,000; in the data active means inhibition mostly above about 40%, no sharp cut-off; inactive means mostly below about 27%
# PPC1 cytotox = cytotoxicity in PPC-1 cells, confirmation, cytotoxicity control for TRAIL apoptosis potentiator project, cell-based, ATP content luminescence | shares compounds with PPC-1+TRAIL kill | PPC-1 viability, ATPlite luminescence, overnight | cytotoxicity, % at 5 µM | hit rate 50% among 1,200 | AID 1447, 2008;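 active means reconfirmed compounds whose average cytotoxicity reaches 50% or more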;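 further: 0% = DMSO-treated cells and 100% = wells holding medium but no cells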
# SENP8 confirm = SENP8 protease inhibitors, retest, confirmation, biochemical, luminescence, single concentration | hit rate 40% among 6,200 | shares compounds with SENP7 inh | Recombinant SENP8, Z-RLRGG-aminoluciferin luminescence, 60 min | inhibition, % at 12.5 µM;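 active means mean inhibition across replicates above about 50%, limit read from the data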
# SENP6 conf = SENP6 protease inhibitors, confirmation, biochemical, luminescence, single concentration. hit rate 58% among 6,200. shares compounds with SENP7 inh. recombinant SENP6, Z-RLRGG-aminoluciferin luminescence. inhibition, % at 12.5 µM
# SENP7 confirm = SENP7 protease inhibitors, retest, confirmation, biochemical, luminescence, single concentration; recombinant SENP7, Z-RLRGG-aminoluciferin luminescence, 40 min; hit rate 69% among 6,200; AID 488917, 2010; inhibition, % at 12.5 µM; shares compounds with SENP7 inh
# Casp3 select = caspase-3 protease inhibitors, confirmation, selectivity assay for SENP inhibitor project, biochemical, single concentration | shares compounds with SENP7 inh | purified caspase-3, Z-DEVD-aminoluciferin luminescence, 60 min | inhibition, % at 12.5 µM | AID 488918, 2010 | hit rate 60% among 6,200;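 active means mean inhibition above about 50%, limit read from the data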;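 further: plate controls were enzyme with DMSO for no effect and wells without caspase-3 for full effect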
# Target sequence (P42574 28-227 limits assumed): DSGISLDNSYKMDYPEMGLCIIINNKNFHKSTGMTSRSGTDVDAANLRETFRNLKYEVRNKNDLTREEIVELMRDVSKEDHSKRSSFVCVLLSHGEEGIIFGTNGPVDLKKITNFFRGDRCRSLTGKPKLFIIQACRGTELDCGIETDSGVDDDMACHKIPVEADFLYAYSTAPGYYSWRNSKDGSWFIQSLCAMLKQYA
# SENP luc ctr = interferes with luciferase luminescence in SENP counter-screen | AID 488919 | inhibition, % at 12.5 µM | hit rate 39% among 6,200 | Pre-incubated SENP8/Z-RLRGG-aminoluciferin, luciferase luminescence interference | shares compounds with SENP7 inh;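 active means mean inhibition above about 50% when retested at one dose, limit read from the data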;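 further: plate controls were DMSO wells with completed reaction for no effect and substrate without enzyme for full effect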
# * marks the source's active call; other numbers are inactive results; · = not tested or not shown. Shown are actives, neighbours in structure and some others; about 3% of the full set was active somewhere.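 How the source made its calls, unless noted: active means mean inhibition above about 50% in the one-dose retest (limit read from the data); inactive means the rest.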
SMILES,SENP6 inh,PPC-1+TRAIL kill,SENP8 block-1,SENP7 inh,TRAIL sens C8,SENP8 block-2,PPC1 cytotox,SENP8 confirm,SENP6 conf,SENP7 confirm,Casp3 select,SENP luc ctr
Cc1cccc(OCC(=O)Nc2ccc3nc(C)sc3c2)c1,-14.9,18.7,-15.0,-5.6,5.1,1.6,·,·,·,·,·,·
C(=N\Nc1ccc2ccccc2n1)/c1ccc2c(c1)OCCO2,78.4*,71.0*,84.3*,-3.6,81.2*,-392.9,74.8*,97.9*,100.5*,103.9*,97.5*,84.6*
COc1ccc(-c2ccn(-c3cccc(F)n3)n2)cc1,1.7,3.2,8.5,4.0,-5.5,-181.5,·,·,·,·,·,·
CC(C)CC(=O)Nc1cc2c3c(c1)C(C)C(=O)N3CCC2 (stereo unspecified),3.6,·,4.1,2.4,-2.3,9.4,·,·,·,·,·,·
COc1ccc2c(c1)sc1nc(-c3ccccc3)cn12,96.4*,92.8*,95.8*,98.9*,95.6*,8.2,91.8*,11.1,100.9*,103.7*,98.2*,98.7*
CCc1ccc2oc(-c3cccc(N)c3)nc2c1,95.6*,46.5,95.3*,98.1*,81.8*,-283.8,48.5,41.7,97.5*,101.7*,93.5*,95.8*
CCOc1ccc(NC(=O)c2ccccc2O)cc1,64.4*,68.2*,36.4,37.9,58.5*,4.7,64.1*,55.4*,49.0,78.0*,64.4*,63.2*
COc1ccc(N(CC(=O)N2CCN(Cc3ccccc3)CC2)S(C)(=O)=O)cc1OC,-11.0,·,-4.6,4.3,-20.3,13.5,·,·,·,·,·,·
OCCNCC(O)Cn1ccc2ccccc21 (stereo unspecified),0.4,7.8,0.2,-0.7,-0.9,6.8,6.4,·,·,·,·,·
CN1C/C(=C/c2ccccc2[N+](=O)[O-])C(=O)/C(=C\c2ccccc2[N+](=O)[O-])C1,·,·,·,·,31.9,-29.4,·,·,·,·,·,·
Cc1ccc(C(=O)Nc2ccc3c(c2)CCC3)cc1,87.9*,52.3*,81.3*,90.6*,78.6*,9.7,53.3*,88.5*,89.1*,98.4*,87.4*,86.4*
CC(=O)N1CCN(c2ccccc2NC(=O)c2ccco2)CC1,-9.1,·,-2.5,-1.5,-7.3,4.7,·,·,·,·,·,·
Cc1ccc(C(=O)Nc2ccc3nccnc3c2)cc1,67.4*,73.6*,51.2*,73.0*,76.0*,-395.9,74.0*,56.3*,54.9*,87.2*,82.8*,27.3
O=C(Cn1c(=O)cnc2ccccc21)NNC(=O)c1ccccc1Cl,-16.8,·,4.2,-1.5,-1.7,5.7,·,·,·,·,·,·
CCOc1ccc(S(=O)(=O)/N=C(/Nc2ccc(OC)cc2)c2ccccc2)cc1,4.1,·,-0.3,-3.4,2.8,6.3,·,·,·,·,·,·
CC1CCc2nc(NC(=O)CN3CCN(Cc4ccc5c(c4)OCO5)CC3)sc2C1 (stereo unspecified),-15.3,25.5,-0.1,4.6,-3.9,37.7,·,·,·,·,·,·

# Screening data (PubChem BioAssay)
